Drawing on PubChem BioAssay (NCATS), this text covers outcome and Potency for 11 compounds.

Inconclusive results are not listed. A call without a number means that no potency is given here. Active and inactive are the calls of the source. Calls follow the shape of the dose curve; as a rule, active = well fitted inhibition curve with a large enough effect; inconclusive = small, poorly fitted or top-dose-only effect; inactive = flat fitted curve, though single readings scatter.

In assay [1] the test system is CRL-7250. In words: qHTS assay to identify novel small-molecules to repurpose for Merkel cell carcinoma treatment (AID 1296009). The note with it: MCC and control cell lines, CellTiter-Glo viability, 72 h. The method in brief:
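CellTiter-Glo luminescence after 72 hr compound exposure at 37 degree celsius gave cell viability. Libraries NPC and MIPE were run as 8- and 11-point dose responses; RLUs normalized to DMSO (negative) and no-cell (cytotoxicity) controls.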

The subject of assay [2] is TAB165. Nature of the assay: qHTS profiling for inhibitors of Plasmodium falciparum proliferation (AID 504749). The note with it: P. falciparum in erythrocytes, SYBR Green DNA, 72 h; series mostly up to 28.7 µM. The method in brief: (§1)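 SYBR Green fluorescence (ex 485 nm, em 535 nm) reports parasite DNA after 72 h compound exposure of infected red cells at 0.3% parasitemia, 2.5% hematocrit; signal normalized to 0.29 uM artemisinin and vehicle wells.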

The test system of assay [3] is W2. The description is as above. The note with it: P. falciparum in erythrocytes, SYBR Green DNA, 72 h; series mostly up to 28.7 µM. The method in brief: as §1
The mark [4] stands for this setting: at 44.8 µM (top of the series) unless noted.
Also: nearly all actives have a fitted effect of over 60% in size.

Take `COc1cc(/C=C/C(N)=O)cc(OC)c1OC`: the outcome in assay [1] (setting [4]) was inactive.
Consider `CS(=O)(=O)c1ccc([C@@H](O)[C@@H](CF)NC(=O)C(Cl)Cl)cc1`, for which the compound was classed as inactive in assay [1] (setting [4]).
As for `CCOC(=O)/C=C(C)/C=C/C=C(C)/C=C/c1c(C)cc(OC)c(C)c1C`, the outcome in assay [1] (setting [4]) was inactive.
As to `CC(CN(C)C)C(C)(O)Cc1ccc(Cl)cc1` (centres undefined), the call in assay [1] (setting [4]) was inactive.
For the compound `CC(=O)OCC(=O)[C@@]1(O)[C@H](OC(C)=O)C[C@H]2[C@@H]3CCC4=CC(=O)C=C[C@]4(C)[C@@]3(F)[C@@H](O)C[C@@]21C`, the outcome in assay [1] (setting [4]) was inactive.
For the compound `O=C(O)c1ccccc1-c1ccc(C(F)(F)F)cc1`, the compound was classed as inactive in assay [1] (setting [4]).
Take `O=C(O)c1ccc[n+]([O-])c1`: in assay [1] (setting [4]), the compound was called inactive.
Same read-out and setting: under `NC(=O)N1c2ccccc2C=Cc2ccccc21` stands “inactive”.
`CN1C(=O)C(O)N=C(c2ccccc2)c2cc(Cl)ccc21` (centres undefined): the Potency entry in assay [2] and in assay [3] was “inactive” each time.
`Nc1ccc(S(=O)(=O)Nc2ccnn2-c2ccccc2)cc1`: the compound was called inactive in assay [1] (at 17.4 µM (top of the series)) and in assay [1] (at 44.8 µM (top of the series)).
As to `O=C(O)Cc1cccc2ccccc12`, the compound was called inactive in assay [1] (at 44.8 µM (top of the series)) and in assay [1] (at 92 µM (top of the series)).
